Drawing on ChEMBL document CHEMBL1157539, “Thousands of chemical starting points for antimalarial lead identification” (Nature, 2010), this text covers Inhibition for eleven molecules.

Each structure is given as a SMILES string.

Common to all, as to format: functional
The test system of assay [1] is Plasmodium falciparum. Briefly: GSK_TCMDC: Inhibition of Plasmodium falciparum 3D7 in whole red blood cells, using parasite LDH activity as an index of growth. Test compounds present at 2uM.
Assay [2] concerns Plasmodium falciparum. Briefly: GSK_TCMDC: Inhibition of Plasmodium falciparum Dd2 in whole red blood cells, using parasite LDH activity as an index of growth. Test compounds present at 2uM.
The next assay has as its system HepG2. Briefly: GSK_TCMDC: Percent inhibition of human HepG2 cell line. Test compounds present at 10uM.

Take `COc1ccc(Cn2c(Nc3cccc(C(F)(F)F)c3)nc3cc(C(=O)NC(C)C)cnc32)cc1Cl`: the Inhibition came out at 85% in the assay on Plasmodium falciparum [1], 81% in the assay with Plasmodium falciparum [2] and 0% in the assay with HepG2.
As to `Br.CCc1ccc(OCCCON2C(=N)N=C(N)NC2(C)C)cc1`, the Inhibition is 95% with Plasmodium falciparum [1], 95% in the assay with Plasmodium falciparum [2] and 64% in the assay on HepG2.
As to `CCOC(=O)c1ccc(N2CCN(c3cc(Cl)ccc3C)CC2)c(NC(=O)Nc2ccc(Cl)c(Cl)c2)c1`, the Inhibition with Plasmodium falciparum [1] is reported as 99%; with Plasmodium falciparum [2], 99%; with HepG2 it was 10%.
On to `Cc1ccc(Cl)cc1N1CCN(CCCNC(=O)C2CCN(c3nc4ccccc4[nH]3)CC2)CC1`, for which the figures for the Inhibition in the assay on Plasmodium falciparum [1], with Plasmodium falciparum [2] and in the assay on HepG2 were 88%, 0% and 41%, respectively.
On the same counts, the results for `CC(C)Cn1c2ccccc2c2nc3nc(N)nc(N)c3nc21` are 93%, 0% and 36%.
On to `O=C(NCC1Cc2cc(Oc3ccccc3)ccc2O1)c1ccc([N+](=O)[O-])o1` (stereo not drawn), for which the values for the Inhibition with Plasmodium falciparum [1], in the assay with Plasmodium falciparum [2] and in the assay with HepG2 were 88%, 81% and 83%, respectively.
`O=C(Cc1c[nH]cn1)Nc1cccc(-c2ccc(-c3nc4cc(F)ccc4[nH]3)s2)c1`: the Inhibition in the assay with Plasmodium falciparum [1] was found to be 100%; in the assay with Plasmodium falciparum [2], 94%; in the assay with HepG2, 4%.
On to `CC(C)N(CCOc1ccc2c(c1)N(C(=O)Nc1ccc(Cl)c(Cl)c1)CC2)C(C)C.O=C(O)C(F)(F)F`, for which the Inhibition in the assay on Plasmodium falciparum [1] is listed as 100%; with Plasmodium falciparum [2], 39%; in the assay with HepG2 it was 15%.
For `CCCCCCCN(Cc1ccc(OC(C)(C)C(=O)OCC)cc1)C(=O)Nc1ccccc1OC(F)(F)F` the same measures were 95%, 68% and 0%.
On the same counts, the results for `Cc1nc2ccc3nc(NC(=O)c4ccno4)sc3c2s1` are 99%, 97% and 6%.
As for `COc1ccc(-c2cc(Nc3nc(-c4cccc(Cl)c4)nc4ccccc34)ccn2)cc1`, the Inhibition stood at 100% in the assay on Plasmodium falciparum [1], 17% in the assay with Plasmodium falciparum [2] and 3% with HepG2.
